This is part of a sample that, as a whole, favours compounds with a hit. Of some 83,000 tested, about 20% had one in any assay.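 Percent growth is the endpoint: 0 to 100 indicates growth inhibition (40 means 60% inhibition), 0 means no net growth, and negative values indicate cell death.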 Values without a mark were called inactive. Activity calls are given as the source filed them. The calls were made as follows: active = growth percent below 10; inactive = the rest.
What was measured:
Assay in all cases: NCI-60 one-dose screen, 48 h (100 = growth as untreated, 0 = no growth, -100 = all killed)
Conditions in all cases: 10 µM unless noted
NCI-H23 lung = system: NCI-H23 lung
NCI-H226 lung = system: NCI-H226 lung
NCI-H322M lung = system: NCI-H322M lung
HOP-62 NSCLC = system: HOP-62 NSCLC
NCI-H460 lung = system: NCI-H460 lung
HOP-92 NSCLC = system: HOP-92 NSCLC
NCI-H522 lung = system: NCI-H522 lung
A549/ATCC NSCLC = system: A549/ATCC NSCLC
786-0 renal = system: 786-0 renal
COLO 205 colon = system: COLO 205 colon
DU-145 prostate = system: DU-145 prostate
K-562 leukemia = system: K-562 leukemia
MALME-3M melanoma = system: MALME-3M melanoma
MDA-MB-231 breast = system: MDA-MB-231 breast
RXF 393 renal = system: RXF 393 renal
SF-268 CNS = system: SF-268 CNS
SF-295 CNS = system: SF-295 CNS
SF-539 CNS = system: SF-539 CNS
UACC-257 melanoma = system: UACC-257 melanoma
M14 melanoma = system: M14 melanoma

Row | Structure (SMILES) | growth (NCI-H23 lung) | growth (NCI-H226 lung) | growth (NCI-H322M lung) | growth (HOP-62 NSCLC) | growth (NCI-H460 lung) | growth (HOP-92 NSCLC) | growth (NCI-H522 lung) | growth (A549/ATCC NSCLC) | growth (786-0 renal) | growth (COLO 205 colon) | growth (DU-145 prostate) | growth (K-562 leukemia) | growth (MALME-3M melanoma) | growth (MDA-MB-231 breast) | growth (RXF 393 renal) | growth (SF-268 CNS) | growth (SF-295 CNS) | growth (SF-539 CNS) | growth (UACC-257 melanoma) | growth (M14 melanoma)
1 | c1cc2nc(-c3cn[nH]c3)c3c(c2cc1-c1cn[nH]c1)C1CCC3C1 (centres undefined) | 53% | 39.5% | 75% | 47.8% | 54% | 28% | 75.1% | 74% | 81.5% | 90.5% | 81.4% | 65% | 61.4% | 53% | 15.3% | 77% | 57.8% | 66.7% | 83.9% | 69.3%
2 | CC/C=C\C[C@@H]1C/C=C2/C(=O)C=C[C@H]2C/C=C\CCCC(=O)O1 | -32.1% (active) | -20% (active) | -54.5% (active) | -14% (active) | -48.6% (active) | -25.8% (active) | -83.4% (active) | -26.7% (active) | -88.4% (active) | -64.2% (active) | -66.8% (active) | -0.441% (active) | -41.1% (active) |  | -80.6% (active) | -57.6% (active) | -18.1% (active) | -64.3% (active) | -41.7% (active) | -48.8% (active)
3 | CN1CCN(Cc2ccc(NC(=O)c3ccc(C(C)(C)C)c(C#Cc4cnc5cccnn45)c3)cc2C(F)(F)F)CC1 | -65.1% (active) | 48.5% | -29.6% (active) | -73.1% (active) | -52.7% (active) | 23.9% | -73.5% (active) | -76.8% (active) | -85.4% (active) | -70.1% (active) | -76.7% (active) | -53% (active) | -53.7% (active) |  | -78.7% (active) | -74.7% (active) | -59.9% (active) | -76.3% (active) | -37.7% (active) | -69.2% (active)
4 | C#Cc1cccc(NC(=O)Nc2ccccc2NC(=O)CCl)c1 | -52.2% [8.25 µM] (active) | -56.2% [8.25 µM] (active) | 91% [8.25 µM] | -34.8% [8.25 µM] (active) | -24.4% [8.25 µM] (active) | -30.6% [8.25 µM] (active) | -58.6% [8.25 µM] (active) | 10% [8.25 µM] | -63.2% [8.25 µM] (active) | -49.3% [8.25 µM] (active) | 6.7% [8.25 µM] (active) | 9.69% [8.25 µM] (active) | -19.1% [8.25 µM] (active) | -71.7% [8.25 µM] (active) | -81.1% [8.25 µM] (active) | -17.4% [8.25 µM] (active) | 38.7% [8.25 µM] | -70.8% [8.25 µM] (active) | -12.6% [8.25 µM] (active) | -22.2% [8.25 µM] (active)
5 | Clc1ccc2c(c1)N(CCCN1CCCC1)c1ccccc1S2 | 62.5% | 88.2% | 36.3% | 56.4% | 30% | -4.23% (active) | 71.1% | 58.6% | 45.1% | -30.8% (active) | 59.1% | 0.508% (active) | 7.63% (active) |  | 23.6% | 30% | 54.6% | 15.3% | 85.8% | -47% (active)
6 | c1ccc(OCc2nnc(-c3ccc(Oc4ccccc4)cc3)o2)cc1 | 94.2% | 93.7% | 106% | 86.4% | 104% | 84.6% | 86.8% | 96% | 99.1% | 104% | 99.1% | 93.2% | 101% |  | 106% | 89.2% | 103% | 103% | 109% | 98.2%
7 | COC(=O)[C@H](C)NC(=O)NC(=O)NC(=O)CI | 86.2% | 89.2% | 103% | 98.4% | 104% | -21.4% (active) | -75% (active) | 96.4% | 63.9% | 32% | 84.5% | 7.73% (active) | -53.9% (active) |  | 59.1% | 82.6% | 91.9% | 94.6% | 104% | 58.5%
8 | Cc1ccc(C(CC(=O)O)c2c(C)[nH][nH]c2=O)cc1 (centres undefined) | 95.3% | 102% | 104% | 97.9% | 108% | 118% | 94.5% | 105% | 96% | 113% | 106% | 90.8% | 99.4% | -33.1% (active) | 102% | 94.9% | 102% | 97% | 104% | 96.7%
9 | O=C(O)c1cn(C2CC2)c2cc(N3CCN(C(=O)Nc4nc(-c5ccccc5)cs4)CC3)c(F)cc2c1=O | 9.06% (active) | 46.8% | 31.4% | 26% | 5.5% (active) | -21.5% (active) | -2.04% (active) | 7.93% (active) | 22.5% | 51% | 17.2% | 17.1% | 23.9% |  | 42.7% | 23.3% | 10.6% | 21% | 9.92% (active) | 31.6%
10 | N#Cc1c(-c2ccc(Cl)cc2)nc(NCCO)[nH]c1=O | 94.3% | 101% | 94.4% | 88.6% | 114% | 92.3% | 95.9% | 93.9% | 101% | 106% | 104% | 103% | 98.8% |  | 116% | 89.6% | 95.3% | 95.9% | 107% | 94.6%
11 | O=c1c2cc(F)ccc2sc2c(N3CCCCC3)nc3ccccc3c12 | 95.8% | 86% | 90.1% | 99.3% | 109% | 84.2% | 98.5% | 96.2% | 95.8% | 106% | 107% | 112% | 104% | 98.9% | 104% | 102% | 101% | 102% | 97.3% | 96.8%
12 | O=C1CCC/C=C\C[C@H]2C=CC(=O)/C2=C/C[C@H](CCc2cccc(C(F)(F)F)c2)O1 | -22% (active) | -36.2% (active) | -44.6% (active) | -73.7% (active) | -24.6% (active) | -46.5% (active) | -88.7% (active) | 0.826% (active) | -79.2% (active) | -84.8% (active) | -44.6% (active) | 0.315% (active) | -25.5% (active) |  | -81.9% (active) | -39% (active) | -22.9% (active) | -56.7% (active) | -34.7% (active) | -30.9% (active)
13 | CCN1C(=O)N(CC)C2Nn3c(s/c(=C\c4ccc([N+](=O)[O-])cc4)c3=O)=NC21 (centres undefined) | 69.3% | 80.1% | 89.7% | 96.2% | 98.3% | 84.1% | 9.71% (active) | 82.4% | 85.1% | 35.5% | 91.8% | 29.4% | 70.3% | 47.8% | 103% | 90% | 93.9% | 94.3% | 43.4% | 48%
14 | CCOC(=O)Cn1c(C)c(/C=N/NC(=O)c2cc3c(ccc4ccccc43)o2)c2ccccc21 | 27.7% | 19.4% | 41.5% | 26.5% |  | 60.5% | -25.5% (active) | 21.8% | 20.7% | -39.9% (active) | 11.2% | 10.9% | 70.8% | 38.8% | -11.1% (active) | 35.7% | 19.3% | -14.1% (active) | 41.5% | 
15 | CCCCCCCNC(=O)CCCNc1ncnc2c1ncn2-c1cccc(C(C)O)c1 (centres undefined) | 90.7% | 79.3% | 108% | 95.9% | 99.8% | 96.6% | 80.9% | 94.5% | 97.3% | 92.9% | 94.4% | 41.6% | 84.8% |  | 89.9% | 83.8% | 93.6% | 94.1% | 121% | 89.3%
16 | O=C(Nc1ccc(I)cc1F)c1cc(I)ccc1O | -13.4% (active) | -4.51% (active) | -3.09% (active) | 16.8% | 2.89% (active) | -20.5% (active) | -5.05% (active) | 10.9% | 2.12% (active) | 91.1% | 21.2% | 7.64% (active) | -26.9% (active) | -34.7% (active) | -9.34% (active) | 13.6% | -34% (active) | 9.88% (active) | -17% (active) | 5.74% (active)

Source: PubChem BioAssay (NCI)
